“And” between values parts separate entries of the source, which are not always exact repeats. Identical values can stand only once. Records with an inconclusive call do not appear. A structure can be active in one record and inactive in another. The source made the active and inactive calls. How the source made its calls: active means hit-call score of the fitted dose curve at least 0.9, where 1 is the maximum; inconclusive means response in the unintended direction; inactive means score below 0.9.
target: Cellular tumor antigen p53 (Homo sapiens) (UniProt P04637); test: TOX21_p53_BLA_p2_ratio: Tox21 HCT-116 p53 Agonism Beta-lactamase Assay, Ratio, Phase 2 (AID 2283592)
Source text: TOX21_p53_BLA_p2 is a cell-based, single-readout assay that uses HCT116, a human intestinal cell line, […] in a 1536-well plate.TOX21_p53_BLA_p2_ratio is an assay readout measuring reporter gene via receptor activity and designed using inducible reporter (beta lactamase induction) detected with GAL4 b-lactamase reporter gene. The signal is derived from the ratio of cleaved (ch2) to uncleaved (ch1) reporter gene substrate used as the measure of target activity.Data from the assay component TOX21_p53_BLA_p2_ratio was analyzed into 1 assay endpoint. This assay endpoint, TOX21_p53_BLA_p2_ratio, was analyzed in the positive analysis fitting direction relative to DMSO as the negative control and baseline of activity. Using a type of inducible reporter, gain-of-signal activity can be used to understand changes in the reporter gene as they relate to the gene TP53. Furthermore, this assay endpoint can be referred to as a primary readout, because this assay has produced multiple assay endpoints and this ratio serves a reporter gene function to understand target activity. To generalize the intended target to other relatable targets, this assay endpoint is annotated to the DNA binding intended target family, where the subfamily is tumor suppressor.
Thawing Method: Place 14 mL of pre-warmed thaw medium into a 15 mL of conical tub. Remove the vial of cells to be thawed from liquid nitrogen and thaw rapidly by placing at 37C in a water bath with gentle agitation for 1-2 minutes. Decontaminate the vial by wiping with 70% ethanol before opening in a biological safety cabinet. Transfer the vial contents drop-wise into 14 mL of thaw medium in a sterile 15-mL conical tub. Centrifuge cells at 900 rpm for 4 minutes and resuspend in thaw medium. Transfer contents to the T75 tissue culture flask containing Thaw Medium and place flask in a humidified 37C/5% CO2 incubator. Switch to growth medium at first passage.Propagation Method: Aspirate medium, rinse once in DPBS, add 0.25% Trypsin/EDTA and swirl to coat the cell evenly. Add an equal volume of Growth Medium to inactivate Trypsin after 2-3 minutes incubation at 37C. Centrifuge cells at 900 rpm for 4 minutes and resuspend in growth medium. Cell should be passage or fed at least twice a week.Assay Protocol: Harvest cells from culture in growth medium and resuspend in assay medium. 2.2 Dispense 4000 cells/5 uL/well into 1536-well black/clear bottom plates using a Multidrop dispenser. After the cells were incubated at 37C for 5 hours, 23 nL of compounds dissolved in DMSO were transferred to the assay plate by a PinTool resulting in a 217-fold dilution. Incubate the plates for 16 hours at 37C, 5% CO2. Add 1 uL of 6X LiveBLAzer FRET B/G (CCF4-AM) Substrate Mixture to each well using a BioRAPTR dispenser and incubate the plates at room temperature for 2 hours. Measure fluorescence intensity at 460 and 530 nm emission and 405 nm excitation by an Envision detector. Data is expressed as the ratio of 460nm/530nm emissions. Add 4 uL of Cell-titer Glo to each well using BioRAPTR and incubate the plates at room temperature for 2 hours. Measure fluorescence intensity by a VewLux plate reader.

Chain of Cellular tumor antigen p53 (Homo sapiens) (P04637 whole entry, looked up, the tested form may be a part): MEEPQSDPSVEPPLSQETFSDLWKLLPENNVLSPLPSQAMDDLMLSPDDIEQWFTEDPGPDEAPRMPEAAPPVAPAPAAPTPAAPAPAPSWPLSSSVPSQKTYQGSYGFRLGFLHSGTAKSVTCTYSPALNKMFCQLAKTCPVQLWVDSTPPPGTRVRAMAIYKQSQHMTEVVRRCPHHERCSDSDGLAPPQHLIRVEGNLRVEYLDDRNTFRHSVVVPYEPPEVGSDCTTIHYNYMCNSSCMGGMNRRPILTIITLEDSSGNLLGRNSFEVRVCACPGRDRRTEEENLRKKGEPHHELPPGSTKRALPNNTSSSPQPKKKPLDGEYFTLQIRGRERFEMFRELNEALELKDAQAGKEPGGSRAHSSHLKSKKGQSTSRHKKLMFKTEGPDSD

Row | SMILES | outcome | AC50
1 | CC(C)CCCC(C)CC=O (stereo not given) | inactive | 
2 | CCN(CC#N)c1cccc(C)c1 | inactive | 
3 | CNC(=S)N(C)C | inactive | 
4 | O=C(O)CCCCCCCCCC(=O)O | inactive | 
5 | COC(=O)c1sccc1S(N)(=O)=O | inactive | 
6 | O=C(c1ccccc1)c1ccc(O)c(O)c1O | inactive | 
7 | CC(=O)Oc1ccc(C)cc1 | inactive | 
8 | O=C1OC(=O)c2cc(Oc3ccc4c(c3)C(=O)OC4=O)ccc21 | inactive | 
9 | CC(=O)OC(C)C | inactive | 
10 | O=C(Nc1cccc(C(F)(F)F)c1)c1cc(Br)cc(Br)c1O |  | 181 nM (active) and 1.14 µM (active)
11 | NC(=O)OCC(COC(N)=O)c1ccccc1 | inactive | 
12 | CCC(Cc1ccccc1)(C(=O)c1ccc(N2CCOCC2)cc1)N(C)C (stereo not given) | inactive | 
13 | CCN(CCC#N)c1ccc(N=Nc2c(Cl)cc([N+](=O)[O-])cc2Cl)cc1 | inactive | 
14 | O=C1C=CC(=O)O1 | inactive | 
15 | C#CC1(O)CC[C@H]2[C@@H]3CCC4=CCCC[C@@H]4[C@H]3CC[C@@]21C (stereo not given in full) | inactive | 87.7 µM (active)
16 | O=C1CCCN1CCO | inactive | 
17 | COc1ccc([C@@H]2CC(=O)c3c(O)cc(O[C@@H]4O[C@H](CO[C@@H]5O[C@@H](C)[C@H](O)[C@@H](O)[C@H]5O)[C@@H](O)[C@H](O)[C@H]4O)cc3O2)cc1OC | inactive | 
18 | COC(=O)/C=C/C(C)=C\C=C\C(C)=C\C=C\C=C(C)\C=C\C=C(C)\C=C\C(=O)O | inactive | 

Row | SMILES | outcome | AC50
19 | CCO[Si](CCCN=C=O)(OCC)OCC | inactive | 
20 | C=C1C2CCC(C2)C1(C)C (stereo not given) | inactive | 
21 | Cc1cc(C)c(C)c(C)c1 | inactive | 
22 | CN(C)CCCN(C)C | inactive | 
23 | Cc1cccc(N)n1 | inactive | 
24 | Nc1ccc(Cl)cc1Cl | inactive | 
25 | Nc1ccc(N=Nc2ccccc2)c(N)n1 | inactive | 85.6 µM (active) and 25.8 µM (active)
26 | Nc1ncn([C@@H]2O[C@H](CO)[C@@H](O)[C@H]2O)c(=O)n1 | inactive | 1.06 µM (active)
27 | O=C1c2ccccc2C(=O)C1c1nc2ccccc2c(Br)c1O | inactive | 
28 | Nc1ccc(N)c(Cl)c1 | inactive | 68.3 µM (active)
29 | CC(=O)C=CC1C(C)=CCC(C)C1(C)C (stereo not given) | inactive | 
30 | COc1c2ccoc2cc2oc(=O)ccc12 | inactive | 
31 | C(=CC=Nc1ccccc1)C=CNc1ccccc1 | inactive | 
32 | COC(=O)c1c(C)cc(O)c(C)c1O | inactive | 
33 | O=c1[nH]nc(-c2ccc([N+](=O)[O-])o2)o1 | inactive | 
34 | C[C@]12CCC(=O)C=C1CC[C@@H]1[C@@H]2C(=O)C[C@@]2(C)[C@H]1CC[C@]2(O)C(=O)CO | inactive | 
35 | CCC(C)C=O (stereo not given) | inactive | 
36 | Cc1ccc(C(C)c2ccc(C)c(C)c2)cc1C | inactive | 

— PubChem BioAssay (EPA / NIEHS)
